Laboratory results taken from PubChem BioAssay (NCI).
Compounds without any hit were thinned out: in the full panel of roughly 79,000, 15% have a hit. Active and inactive are the calls of the source. Cut-off read from the data, not from the text of the source: active = growth inhibition above about 70%; inactive = the rest.

Legend:
[1] = NCI Yeast Anticancer Drug Screen. Data for the wt1 strain (AID 149);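 note: 0% = growth of vehicle-treated wt1 cultures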; details: S. cerevisiae wt1 strain (SPY 50644) growth inhibition, stronger effect = higher value
Procedure, shortened: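 Yeast wt1 strain exposed to compounds; growth inhibition measured relative to vehicle-treated controls.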

[2] = NCI Yeast Anticancer Drug Screen. Data for the rad50EPP+ strain (AID 151);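 note: 0% = growth of vehicle-treated control cultures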; details: S. cerevisiae rad50 mutant strain, stronger effect = higher value
Procedure, shortened: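 rad50EPP+ yeast treated with test compounds. Readout: growth vs vehicle control.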

[3] = NCI Yeast Anticancer Drug Screen. Data for the mgt1 strain (AID 153); details: S. cerevisiae mgt1 mutant growth inhibition, stronger effect = higher value
Procedure, shortened: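 Growth inhibition relative to vehicle controls was scored for the mgt1 yeast strain after compound exposure.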

[4] = NCI Yeast Anticancer Drug Screen. Data for the rad50 strain (AID 155);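 note: 0% = growth of vehicle-only cultures of the same strain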; details: S. cerevisiae rad50 strain growth inhibition, stronger effect = higher value
Procedure, shortened: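 Yeast carrying a defined DNA repair defect were exposed to test compounds, and growth was compared with vehicle-treated controls to give percent inhibition.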

[5] = NCI Yeast Anticancer Drug Screen. Data for the mec2-1 strain (AID 157); details: S. cerevisiae mec2-1 strain, stronger effect = higher value
Procedure, shortened: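 Growth inhibition is read against vehicle-treated controls after compound exposure of the mec2-1 yeast strain, which is defective in DNA damage repair or cell cycle control.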

[6] = NCI Yeast Anticancer Drug Screen. Data for the sgs1 mgt1 strain (AID 161);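 note: 0% = growth of cultures given vehicle only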; details: S. cerevisiae sgs1 mgt1 strain, stronger effect = higher value
Procedure, shortened: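 Percent growth inhibition was derived by comparing compound-exposed mutant yeast with vehicle-exposed cultures. The strain carries alterations in DNA damage repair.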

[7] = NCI Yeast Anticancer Drug Screen. Data for the CLN2oe strain (AID 163);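 note: 0% = growth of vehicle-only control cultures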; details: S. cerevisiae CLN2oe strain, stronger effect = higher value
Procedure, shortened: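 Compound-treated yeast; growth vs vehicle ctrl = % inhibition. Genetically altered strain (cell-cycle control).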

[8] = NCI Yeast Anticancer Drug Screen. Data for the bub3 strain (AID 167); details: S. cerevisiae bub3 mutant strain, stronger effect = higher value
Procedure, shortened: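 Compounds were applied to a genetically altered yeast strain carrying a cell-cycle control defect. Growth inhibition was scored against vehicle-treated controls.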

[9] = NCI Yeast Anticancer Drug Screen. Data for the wt2 strain (AID 169);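 note: 0% = growth of vehicle-treated yeast cultures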; details: S. cerevisiae wt2 strain growth inhibition, stronger effect = higher value
Procedure, shortened: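 Compound exposure of yeast; growth compared with vehicle controls; inhibition reported.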

[10] = NCI Yeast Anticancer Drug Screen. Data for the mlh1 strain (AID 171);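 note: 0% = growth of vehicle-treated control cultures of the same strain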; details: S. cerevisiae mlh1 strain growth inhibition, stronger effect = higher value
Procedure, shortened: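 Compounds are applied to a genetically altered yeast strain, and its growth is compared with that of vehicle-treated cultures to give percent inhibition.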

[11] = NCI Yeast Anticancer Drug Screen. Data for the sgs1 strain (AID 173);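 note: 0% = growth of vehicle-only control cultures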; details: S. cerevisiae sgs1 mutant, stronger effect = higher value
Procedure, shortened: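 Compounds applied to genetically altered yeast; growth compared with vehicle-treated cultures to give % inhibition.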

[12] = NCI Yeast Anticancer Drug Screen. Data for the mlh1 rad18 strain (AID 175); details: S. cerevisiae mlh1 rad18 strain growth inhibition, stronger effect = higher value
Procedure, shortened: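 Cells of a genetically altered yeast strain, deficient in DNA damage repair, were treated with compound. Their growth was then compared with that of vehicle-treated cultures to give inhibition.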

[13] = NCI Yeast Anticancer Drug Screen. Data for the rad18 strain (AID 177); details: S. cerevisiae rad18 mutant growth inhibition, stronger effect = higher value
Procedure, shortened: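 Compounds are applied to a repair-deficient yeast strain, and growth is compared with that of vehicle-treated cultures to give percent inhibition.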

[14] = NCI Yeast Anticancer Drug Screen. Data for the rad14 strain (AID 159);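 note: 0% = growth of vehicle-treated control cultures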; details: S. cerevisiae rad14 strain growth inhibition, stronger effect = higher value
Procedure, shortened: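 Yeast cells carrying a defined DNA-repair defect were exposed to compounds, and growth inhibition was calculated relative to vehicle-treated control cultures.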

[15] = NCI Yeast Anticancer Drug Screen. Data for the cln2 rad14 strain (AID 165);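 note: 0% = growth equal to vehicle treated cultures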; details: S. cerevisiae cln2 rad14 strain, stronger effect = higher value
Procedure, shortened: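 Growth inhibition, relative to vehicle-treated controls, is the read-out. The test organism is a yeast strain with defined genetic alterations, cln2 rad14.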

[16] = at 5.0 µM (retest, dose inferred, filed as 0.5)
[17] = at 50.0 µM (retest, dose inferred, filed as 5.0)

Measured: growth inhibition

Nc1cccc2cc(Cl)cnc12
inactive: [1]; at 1.2 µM -26% | [1]; at 3.7 µM -26% | [1]; at 11.0 µM -28% | [1]; at 33.0 µM -23% | [1]; at 100.0 µM 63% | [2]; at 1.2 µM -3% | [2]; at 3.7 µM 5% | [2]; at 11.0 µM 11% | [2]; at 33.0 µM 39% | [3]; at 1.2 µM -2% | [3]; at 3.7 µM -2% | [3]; at 11.0 µM 7% | [3]; at 33.0 µM 10% | [3]; at 100.0 µM 64% | [4]; at 1.2 µM 18% | [4]; at 3.7 µM 24% | [4]; [16] 62% | [4]; at 11.0 µM 31% | [4]; at 33.0 µM 47% | [5]; at 1.2 µM 12% | [5]; at 3.7 µM 10% | [5]; [16] 53% | [5]; at 11.0 µM 13% | [5]; at 33.0 µM 7% | [5]; at 50.0 µM 20.9% | [6]; [16] 3% | [6]; [17] 10% | [6]; at 50.0 µM 59.7% | [7]; at 1.2 µM 2% | [7]; at 3.7 µM -4% | [7]; at 11.0 µM -23% | [7]; at 33.0 µM -16% | [7]; at 100.0 µM 38% | [8]; at 1.2 µM 3% | [8]; at 3.7 µM 10% | [8]; [16] 41% | [8]; at 11.0 µM 8% | [8]; at 33.0 µM 13% | [8]; [17] 18% | [8]; at 50.0 µM 38.5% | [9]; at 1.2 µM -34% | [9]; at 3.7 µM -18% | [9]; at 11.0 µM -20% | [9]; at 33.0 µM -15% | [9]; at 100.0 µM 34% | [10]; at 1.2 µM -40% | [10]; at 3.7 µM -41% | [10]; at 11.0 µM -40% | [10]; at 33.0 µM -33% | [10]; at 100.0 µM 49% | [11]; at 1.2 µM -32% | [11]; at 3.7 µM -31% | [11]; at 11.0 µM -14% | [11]; at 33.0 µM 0% | [11]; at 100.0 µM 64% | [12]; [16] 55% | [12]; at 50.0 µM 67.3% | [13]; at 1.2 µM 13% | [13]; at 3.7 µM 27% | [13]; at 11.0 µM 61%
active: [2]; at 100.0 µM 76% | [4]; [17] 98% | [4]; at 50.0 µM 71% | [4]; at 100.0 µM 87% | [5]; [17] 98% | [5]; at 100.0 µM 78% | [8]; at 100.0 µM 81% | [12]; [17] 100% | [13]; at 33.0 µM 82% | [13]; at 100.0 µM 90%

Cn1c(COc2ccc(/C=N/NC(=O)CCC(=O)N/N=C/c3ccc(OCc4c[n+]5ccccc5n4C)cc3)cc2)c[n+]2ccccc12
active: [1]; at 100.0 µM 81% | [3]; at 100.0 µM 98% | [4]; at 100.0 µM 97% | [5]; at 100.0 µM 96% | [14]; at 100.0 µM 97% | [8]; at 100.0 µM 95% | [9]; at 100.0 µM 99% | [10]; at 100.0 µM 96% | [11]; at 100.0 µM 96% | [12]; [17] 84% | [12]; at 50.0 µM 90.2%
inactive: [1]; at 1.2 µM 6% | [1]; at 3.7 µM 7% | [1]; at 11.0 µM 11% | [1]; at 33.0 µM 12% | [2]; at 1.2 µM -4% | [2]; at 3.7 µM -7% | [2]; at 11.0 µM -18% | [2]; at 33.0 µM -18% | [2]; at 100.0 µM 45% | [3]; at 1.2 µM 4% | [3]; at 3.7 µM 3% | [3]; at 11.0 µM 4% | [3]; at 33.0 µM 24% | [4]; at 1.2 µM 1% | [4]; at 3.7 µM 2% | [4]; [16] -11% | [4]; at 11.0 µM 1% | [4]; at 33.0 µM 5% | [4]; [17] 55% | [4]; at 50.0 µM 49.1% | [5]; at 1.2 µM -2% | [5]; at 3.7 µM 0% | [5]; [16] -10% | [5]; at 11.0 µM 0% | [5]; at 33.0 µM 10% | [5]; [17] 12% | [5]; at 50.0 µM 32.1% | [14]; at 1.2 µM 0% | [14]; at 3.7 µM -1% | [14]; at 11.0 µM 0% | [14]; at 33.0 µM 7% | [6]; [16] -1% | [6]; [17] 47% | [6]; at 50.0 µM 63.4% | [15]; [16] -8% | [15]; [17] 28% | [15]; at 50.0 µM 18.8% | [8]; at 1.2 µM -3% | [8]; at 3.7 µM -6% | [8]; [16] -24% | [8]; at 11.0 µM -6% | [8]; at 33.0 µM -1% | [8]; [17] 33% | [8]; at 50.0 µM 18.9% | [9]; at 1.2 µM 4% | [9]; at 3.7 µM 5% | [9]; at 11.0 µM 8% | [9]; at 33.0 µM 12% | [10]; at 1.2 µM 1% | [10]; at 3.7 µM -2% | [10]; at 11.0 µM -1% | [10]; at 33.0 µM 8% | [11]; at 1.2 µM 4% | [11]; at 3.7 µM 4% | [11]; at 11.0 µM 5% | [11]; at 33.0 µM 16% | [12]; [16] -15%

COc1ccc(/C=C2\CCc3ccccc3C2=O)cc1OC
active: [1]; at 100.0 µM 88% | [3]; at 100.0 µM 89% | [4]; at 50.0 µM 83.3% | [4]; at 100.0 µM 82% | [5]; at 100.0 µM 90% | [14]; at 100.0 µM 80% | [6]; at 50.0 µM 84.8% | [7]; at 100.0 µM 92% | [9]; at 100.0 µM 91% | [10]; at 33.0 µM 79% | [10]; at 100.0 µM 91%
inactive: [1]; at 1.2 µM -13% | [1]; at 3.7 µM -2% | [1]; at 11.0 µM -11% | [1]; at 33.0 µM 24% | [2]; at 1.2 µM -24% | [2]; at 3.7 µM -26% | [2]; at 11.0 µM 1% | [2]; at 33.0 µM 32% | [2]; at 100.0 µM 40% | [3]; at 1.2 µM 2% | [3]; at 3.7 µM 5% | [3]; at 11.0 µM 21% | [3]; at 33.0 µM 67% | [4]; at 1.2 µM 3% | [4]; at 3.7 µM -2% | [4]; [16] 36% | [4]; at 11.0 µM -1% | [4]; at 33.0 µM 22% | [4]; [17] 51% | [5]; at 1.2 µM -36% | [5]; at 3.7 µM -8% | [5]; [16] -11% | [5]; at 11.0 µM -22% | [5]; at 33.0 µM 24% | [5]; [17] 66% | [5]; at 50.0 µM 60.3% | [14]; at 1.2 µM -16% | [14]; at 3.7 µM -13% | [14]; at 11.0 µM -20% | [14]; at 33.0 µM 19% | [6]; [16] 37% | [6]; [17] 68% | [7]; at 1.2 µM 21% | [7]; at 3.7 µM 22% | [7]; at 11.0 µM 29% | [7]; at 33.0 µM 37% | [15]; [16] 23% | [15]; [17] 48% | [15]; at 50.0 µM 60.9% | [9]; at 1.2 µM -38% | [9]; at 3.7 µM -25% | [9]; at 11.0 µM -28% | [9]; at 33.0 µM 53% | [10]; at 1.2 µM 20% | [10]; at 3.7 µM 29% | [10]; at 11.0 µM 26% | [11]; at 1.2 µM -6% | [11]; at 3.7 µM -26% | [11]; at 11.0 µM -12%
